The record followed here is article PMC8384837, “Expanding the binding specificity for RNA recognition by a PUF domain”.

Common to all, as to assay: yeast three-hybrid, YBZ-1, SC-Leu-His + 0.5 mM 3-AT, 4 days
Common to all, as to details: tags: N-Gal4 AD-HA kept; label: inside an RPR1-promoter hybrid RNA with tandem MS2 sites; ssRNA

For one test, the target named is PUM1 PUF domain R5-RQA (Homo sapiens, UniProt Q14671 828-1176, C1007R;R1008Q;Q1011A). In outline:
(§1)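 Pumilio-1 PUF domain libraries, randomized (NNK) at the three base-contacting residues of each repeat, were co-expressed with matching RNA elements from a centromeric plasmid in strain YBZ-1 (LexA–MS2 coat fusion, HIS3 reporter). Transformants were plated on SC-Leu (input) and SC-Leu-His + 0.5 mM 3-AT (selection) for four days, and repeat regions were PCR-amplified and Illumina-sequenced. The interaction score is the log2 change in variant frequency from input to selection, with pseudocount 1 where absent.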

The target of the next test is PUM1 PUF domain R5-GGE (Homo sapiens, UniProt Q14671 828-1176, C1007G;R1008G;Q1011E). In outline: as §1
The target in another test is PUM1 PUF domain R5-SED (Homo sapiens, UniProt Q14671 828-1176, C1007S;R1008E;Q1011D). In outline:
as §1

A further test addresses PUM1 PUF domain R1-VKR (Homo sapiens, UniProt Q14671 828-1176, S863V;R864K;Q867R). In outline:
as §1

Another test has as its target PUM1 PUF domain R1-RKV (Homo sapiens, UniProt Q14671 828-1176, S863R;R864K;Q867V). In outline: as §1
For another test, the target named is PUM1 PUF domain R8-RWF (Homo sapiens, UniProt Q14671 828-1176, N1122R;Y1123W;Q1126F). In outline: as §1
The target in another test is PUM1 PUF domain R1-QRR (Homo sapiens, UniProt Q14671 828-1176, S863Q;Q867R). In outline:
as §1

A further test deals with PUM1 PUF domain R1-QIR (Homo sapiens, UniProt Q14671 828-1176, S863Q;R864I;Q867R). In outline:
as §1

Another test has as its target PUM1 PUF domain R3-EWV (Homo sapiens, UniProt Q14671 828-1176, C935E;R936W;Q939V). In outline: as §1
The next test concerns the target PUM1 PUF domain R3-GWP (Homo sapiens, UniProt Q14671 828-1176, C935G;R936W;Q939P). In outline:
as §1

Another test concerns the target PUM1 PUF domain R3-ARI (Homo sapiens, UniProt Q14671 828-1176, C935A;Q939I). In outline: as §1
A further test deals with PUM1 PUF domain R3-RIY (Homo sapiens, UniProt Q14671 828-1176, C935R;R936I;Q939Y). In outline:
as §1

Another test has as its target PUM1 PUF domain R5-GKS (Homo sapiens, UniProt Q14671 828-1176, C1007G;R1008K;Q1011S). In outline:
as §1

A further test addresses T1, PUM1 PUF domain R6-TWG (Homo sapiens, UniProt Q14671 828-1176, N1043T;Y1044W;Q1047G).
T1 sequence: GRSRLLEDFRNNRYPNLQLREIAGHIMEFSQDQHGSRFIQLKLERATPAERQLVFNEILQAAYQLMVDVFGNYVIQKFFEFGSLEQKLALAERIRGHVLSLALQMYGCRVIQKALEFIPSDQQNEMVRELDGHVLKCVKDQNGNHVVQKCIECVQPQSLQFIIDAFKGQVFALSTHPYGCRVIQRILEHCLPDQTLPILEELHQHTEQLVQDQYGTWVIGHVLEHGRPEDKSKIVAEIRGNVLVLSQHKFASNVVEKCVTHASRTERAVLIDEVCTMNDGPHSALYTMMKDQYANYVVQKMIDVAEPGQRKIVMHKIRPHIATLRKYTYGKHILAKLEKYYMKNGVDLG
In outline:
as §1

The target in another test is PUM1 PUF domain R4-RIF (Homo sapiens, UniProt Q14671 828-1176, N971R;H972I;Q975F). In outline:
as §1

The target of a further test is PUM1 PUF domain R4-DWA (Homo sapiens, UniProt Q14671 828-1176, N971D;H972W;Q975A). In outline: as §1

Regarding “GGCUAGAACUAGUGGAUCCCCCGGCGCCCGGCGGCUCGAGCCCGGGUAAGUGUGAAUAGUCUGCAUGCCGCCGGGCGCCAUGCCUGCAGGUCGACUCUAGAAAACAUG”, the binding signal with PUM1 PUF domain R5-RQA is 0.37 log2 enrichment (interaction score); in the test with PUM1 PUF domain R5-GGE, 3.62 log2 enrichment (interaction score); with PUM1 PUF domain R5-SED, 5.49 log2 enrichment (interaction score).
In the case of “GGCUAGAACUAGUGGAUCCCCCGGCGCCCGGCGGCUCGAGCCCGGGUAAGUGUAAAUGGUCUGCAUGCCGCCGGGCGCCAUGCCUGCAGGUCGACUCUAGAAAACAUG”, the binding signal in the test with PUM1 PUF domain R1-VKR is 0.84 log2 enrichment (interaction score); with PUM1 PUF domain R1-RKV, 0.48 log2 enrichment (interaction score).
As to “GGCUAGAACUAGUGGAUCCCCCGGCGCCCGGCGGCUCGAGCCCGGGUAAGCGUAAAUAGUCUGCAUGCCGCCGGGCGCCAUGCCUGCAGGUCGACUCUAGAAAACAUG”, in the test with PUM1 PUF domain R8-RWF, the binding signal is 5.22 log2 enrichment (interaction score).
Consider “GGCUAGAACUAGUGGAUCCCCCGGCGCCCGGCGGCUCGAGCCCGGGUAAGUGUAAAUCGUCUGCAUGCCGCCGGGCGCCAUGCCUGCAGGUCGACUCUAGAAAACAUG”, for which the binding signal with PUM1 PUF domain R1-QRR is 5.33 log2 enrichment (interaction score); with PUM1 PUF domain R1-VKR it was 3.48 log2 enrichment (interaction score); with PUM1 PUF domain R1-QIR, 3.53 log2 enrichment (interaction score).
Consider “GGCUAGAACUAGUGGAUCCCCCGGCGCCCGGCGGCUCGAGCCCGGGUAAGUGUAAUUAGUCUGCAUGCCGCCGGGCGCCAUGCCUGCAGGUCGACUCUAGAAAACAUG”, for which the binding signal with PUM1 PUF domain R3-EWV is 2.82 log2 enrichment (interaction score); with PUM1 PUF domain R3-GWP it was 4.22 log2 enrichment (interaction score); in the test with PUM1 PUF domain R3-ARI it was 2.15 log2 enrichment (interaction score); with PUM1 PUF domain R3-RIY it was 2.12 log2 enrichment (interaction score).
For the sequence “GGCUAGAACUAGUGGAUCCCCCGGCGCCCGGCGGCUCGAGCCCGGGUAAGUGUUAAUAGUCUGCAUGCCGCCGGGCGCCAUGCCUGCAGGUCGACUCUAGAAAACAUG”, the binding signal is 3.25 log2 enrichment (interaction score) with PUM1 PUF domain R5-GKS and 5.37 log2 enrichment (interaction score) with PUM1 PUF domain R5-RQA.
For “GGCUAGAACUAGUGGAUCCCCCGGCGCCCGGCGGCUCGAGCCCGGGUAAGUGUCAAUAGUCUGCAUGCCGCCGGGCGCCAUGCCUGCAGGUCGACUCUAGAAAACAUG”, in that order: 0.75 log2 enrichment (interaction score) and 4.83 log2 enrichment (interaction score).
For “GGCUAGAACUAGUGGAUCCCCCGGCGCCCGGCGGCUCGAGCCCGGGUAAGUGUAAAUAGUCUGCAUGCCGCCGGGCGCCAUGCCUGCAGGUCGACUCUAGAAAACAUG”, the binding signal in the test with PUM1 PUF domain R3-GWP was 6.69 log2 enrichment (interaction score); in the test with PUM1 PUF domain R3-ARI, 4.45 log2 enrichment (interaction score); with PUM1 PUF domain R6-TWG it was 3.96 log2 enrichment (interaction score); with PUM1 PUF domain R4-RIF, 5.22 log2 enrichment (interaction score); with PUM1 PUF domain R4-DWA it was 5.39 log2 enrichment (interaction score).
